These results are taken from PubChem BioAssay (EPA / NIEHS).

Activity calls are given as the source filed them. How the source made its calls: active means hit-call score of the fitted dose curve at least 0.9, where 1 is the maximum; inactive means score below 0.9.

The nature of test [1]: ATG_CRE_CIS: Attagene CIS-FACTORIAL HepG2 Assay for human cAMP Responsive Element (CRE) binding protein 3 (AID 2282926). The settings on record: HepG2 CRE cis-reporter, Attagene multiplexed mRNA; actives raise or lower the signal. The gist of the method:
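Capillary electrophoresis of 6-FAM-labelled, HpaI-digested PCR products quantified reporter transcripts. These came from HepG2 transiently transfected with cis-element reporters and exposed to test chemicals for 24 hours, with DMSO defining baseline activity.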

Test [2] has as its target Aryl hydrocarbon receptor (Homo sapiens) (UniProt P35869). Put plainly: ATG_Ahr_CIS: Attagene CIS-FACTORIAL HepG2 Assay for human Aryl Hydrocarbon Receptor (Ahr) (AID 2282930). Conditions: HepG2 AhR cis-factorial reporter transcription; actives raise or lower the signal. The essentials:
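Values derive from bidirectional fitting against DMSO negative control. Underlying signal: cis-element reporter mRNA in transiently transfected HepG2, harvested 24 h post-dose and measured by RT-PCR plus capillary electrophoresis.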

Test [3] in a line: ATG_AP_1_CIS: Attagene CIS-FACTORIAL HepG2 Assay for human Activator Protein 1 (AP-1) (AID 2282931). Conditions: HepG2 Attagene cis-factorial AP-1 reporter mRNA; actives raise or lower the signal. The gist of the method: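 Fluorescence of labelled PCR fragments separated by capillary electrophoresis gives reporter mRNA levels. HepG2 with transfected cis-regulated reporter units, 24 h exposure; DMSO serves as baseline for bidirectional curve fits.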

Test [4] is described as follows: ATG_BRE_CIS: Attagene CIS-FACTORIAL HepG2 Assay for human Bone Morphogenetic Protein (BMP) Response Element (BRE) (AID 2282933). The settings on record: HepG2 BMP response element reporter, Attagene transcription factor profiling; actives raise or lower the signal. The gist of the method:
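Endogenous transcription factor activity at a BMP response element was monitored in transfected HepG2 cells 24 h after dosing. Fluorescent RT-PCR products were resolved by capillary electrophoresis, and activity was fitted in both directions versus DMSO.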

A short description of test [5]: ATG_E_Box_CIS: Attagene CIS-FACTORIAL HepG2 Assay for human Enhancer Box (E-box) (AID 2282936). Conditions: HepG2 E-box cis-reporter transcription, actives raise or lower the signal. The gist of the method:
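Endogenous transcription factor activity was sensed in human HepG2 liver cells through transfected cis-promoter reporter units. After 24 h of dosing, total RNA was reverse-transcribed and reporter cDNA resolved by capillary electrophoresis.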

Test [6] is described as follows: ATG_M_19_CIS: Attagene CIS-FACTORIAL HepG2 Assay for M19 Transcription Factor (Internal Marker) (AID 2282939). The settings on record: HepG2 Attagene CIS-FACTORIAL M19 internal marker reporter; actives raise or lower the signal. The gist of the method:
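Background-control endpoint from a multiplexed HepG2 reporter panel. Cells carrying cis-regulated reporter constructs are treated 24 h, then reporter transcripts are amplified, fluorescently labelled and sized by capillary electrophoresis. DMSO defines baseline.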

Test [7] in a line: ATG_GLI_CIS: Attagene CIS-FACTORIAL HepG2 Assay for human Zinc Finger Protein GLI1 (AID 2282945). The settings on record: HepG2, Attagene cis-factorial reporter mRNA, GLI element; actives raise or lower the signal. The gist of the method: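 HepG2 cells transiently transfected with cis-promoter multiplexed reporter units report endogenous transcription factor activity. After 24 h chemical exposure, reporter mRNA was quantified by RT-PCR, 6-FAM labelling, HpaI digestion and capillary electrophoresis, with bidirectional fitting against DMSO.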

A short description of test [8]: ATG_M_06_CIS: Attagene CIS-FACTORIAL HepG2 Assay for M06 Transcription Factor (Internal Marker) (AID 2282950). Conditions: HepG2 Attagene CIS-FACTORIAL M06 internal marker reporter; actives raise or lower the signal. The essentials: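 Steps: transfect HepG2 with multiplexed cis-element reporter constructs; dose chemical 24 h; extract RNA with DNase treatment; reverse-transcribe, PCR-amplify, 6-FAM label, HpaI digest; separate fragments by capillary electrophoresis. Activity fitted both directions versus DMSO.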

Test [9] addresses Hypoxia-inducible factor 1-alpha (Homo sapiens) (UniProt Q16665). Put plainly: ATG_HIF1a_CIS: Attagene CIS-FACTORIAL HepG2 Assay for human Hypoxia Inducible Factor 1 (HIF1A) (AID 2282951). Conditions: HepG2 Attagene cis-factorial HIF1a reporter transcription; actives raise or lower the signal. The essentials:
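HepG2, transient cis-reporter library, 24 h dosing. RNA → RT (oligo dT) → PCR → 6-FAM primer extension → HpaI → CE. Bidirectional curve fit vs DMSO.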

Test [10] addresses Hepatocyte nuclear factor 6 (Homo sapiens) (UniProt Q9UBC0). Nature of the test: ATG_HNF6_CIS: Attagene CIS-FACTORIAL HepG2 Assay for human Hepatocyte Nuclear Factor 6 (HNF6) (AID 2282952). The settings on record: HepG2 Attagene cis-factorial HNF6 reporter transcription; actives raise or lower the signal. The essentials: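 Activity values derive from bidirectional fitting against DMSO of reporter mRNA levels, measured by capillary electrophoresis of labelled RT-PCR products from HepG2 cells exposed 24 h.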

In test [11] the target is Heat shock factor protein 1 (Homo sapiens) (UniProt Q00613). Nature of the test: ATG_HSE_CIS: Attagene CIS-FACTORIAL HepG2 Assay for human Heat Shock Transcription Factor 1 (HSE) (AID 2282953). The settings on record: HepG2 HSE cis-reporter, Attagene RNA transcription; actives raise or lower the signal. The gist of the method: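 Cells were transfected with cis-element-driven reporter constructs, dosed for 24 h, then total RNA was reverse-transcribed and reporter cDNA amplified, FAM-labelled and digested with HpaI. Fragments were resolved by capillary electrophoresis; gain or loss was fitted against DMSO.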
Sequence of Heat shock factor protein 1 (Homo sapiens) (Q00613 whole entry, looked up, the tested form may be a part): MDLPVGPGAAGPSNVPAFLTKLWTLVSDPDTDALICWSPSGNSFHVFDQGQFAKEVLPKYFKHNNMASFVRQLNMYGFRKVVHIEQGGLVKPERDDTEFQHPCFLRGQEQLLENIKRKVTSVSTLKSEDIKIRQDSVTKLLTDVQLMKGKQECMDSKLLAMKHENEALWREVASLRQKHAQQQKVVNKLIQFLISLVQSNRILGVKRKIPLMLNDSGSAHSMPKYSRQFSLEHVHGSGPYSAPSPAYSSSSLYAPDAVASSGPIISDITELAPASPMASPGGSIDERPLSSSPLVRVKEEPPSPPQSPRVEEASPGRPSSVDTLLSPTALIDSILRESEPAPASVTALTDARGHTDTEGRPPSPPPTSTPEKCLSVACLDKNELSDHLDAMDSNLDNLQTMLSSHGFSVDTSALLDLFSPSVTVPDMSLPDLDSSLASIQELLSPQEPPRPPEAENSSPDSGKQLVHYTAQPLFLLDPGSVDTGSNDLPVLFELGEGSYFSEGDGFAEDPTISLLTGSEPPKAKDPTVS

The nature of test [12]: ATG_TA_CIS: Attagene CIS-FACTORIAL HepG2 Assay for human TA Basal Promoter (AID 2282964). Conditions: HepG2 Attagene CIS-factorial TA basal promoter reporter; actives raise or lower the signal. The essentials:
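Steps: transfect HepG2 with MRTUs; dose 24 h; isolate RNA, DNase-treat, reverse-transcribe; PCR and FAM-label reporter cDNA; digest with HpaI 2h at 37 C; run capillary electrophoresis. Activity fitted both directions against DMSO.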

Test [13] is described as follows: ATG_VDRE_CIS: Attagene CIS-FACTORIAL HepG2 Assay for human Vitamin D Receptor Element (VDRE) (AID 2282968). The settings on record: HepG2 VDRE cis-reporter transcription, actives raise or lower the signal. The gist of the method: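 Steps: transfect HepG2 with multiple reporter transcription units; dose chemicals 24 h; isolate RNA; RT-PCR; label with 6-FAM primer extension; HpaI digest; capillary electrophoresis. Curves fitted both directions against DMSO.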

Test [14] has as its target X-box-binding protein 1 (Homo sapiens) (UniProt P17861). Nature of the test: ATG_Xbp1_CIS: Attagene CIS-FACTORIAL HepG2 Assay for human X-box Binding Protein 1 (XBP1) (AID 2282972). Conditions: HepG2 XBP1 cis-element reporter, Attagene multiplex; actives raise or lower the signal. The essentials: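 Changes in reporter transcript abundance, read by RT-PCR and capillary electrophoresis, reflect endogenous transcription factor activity. Transfected HepG2 cells received compound for 24 hours; DMSO defined baseline for bidirectional analysis.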

Test [15] concerns the target Nuclear respiratory factor 1 (Homo sapiens) (UniProt Q16656). Nature of the test: ATG_NRF1_CIS: Attagene CIS-FACTORIAL HepG2 Assay for human Nuclear Respiratory Factor 1 (NRF1) Orphan Gene (AID 2282987). The settings on record: HepG2 NRF1 cis-element reporter, Attagene multiplex; actives raise or lower the signal. The gist of the method:
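Human hepatoma HepG2 cells carrying transfected promoter-regulated reporter units were incubated with test chemicals for 24 h. Reporter transcripts were measured by RT-PCR plus capillary electrophoresis, and endpoints derived by bidirectional fitting with DMSO as baseline.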

Test [16] concerns the target Myc proto-oncogene protein (Homo sapiens) (UniProt P01106). Put plainly: ATG_Myc_CIS: Attagene CIS-FACTORIAL HepG2 Assay for human Myelocytomatosis (Myc) Proto-Oncogene Transcription Factor (AID 2282990). The settings on record: HepG2, Attagene cis-reporter transcription factor activity; actives raise or lower the signal. The gist of the method: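 Multiplexed cis-reporter transcription in HepG2 cells after 24 h chemical treatment. Reporter mRNA measured by RT-PCR and capillary electrophoresis fluorescence; activity fitted bidirectionally against DMSO control.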

The nature of test [17]: ATG_NRF2_ARE_CIS: Attagene CIS-FACTORIAL HepG2 Assay for human Nuclear Factor Erythroid 2 Related Factor 2 (NFR2) response to Antioxidant Response Elements (ARE) (AID 2282992). Conditions: HepG2 Attagene ARE/NRF2 reporter, transcription factor activity; actives raise or lower the signal. The essentials:
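Using transiently transfected HepG2 cells exposed for 24 h, reporter mRNA levels were determined by RT-PCR with fluorescent primer extension and capillary electrophoresis, analysed for gain or loss of signal against DMSO.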

A short description of test [18]: ATG_Oct_MLP_CIS: Attagene CIS-FACTORIAL HepG2 Assay for human Octamer-Binding Transcription Factor (Oct) (AID 2282993). The settings on record: HepG2 Attagene cis-factorial Oct reporter, mRNA; actives raise or lower the signal. The gist of the method:
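Multiplexed cis-reporter assay in human liver HepG2 cells, 24 h incubation. Reporter RNA amplified and labelled, then resolved by capillary electrophoresis; DMSO serves as negative control and baseline.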

Test [19] addresses Cellular tumor antigen p53 (Homo sapiens) (UniProt P04637). Put plainly: ATG_p53_CIS: Attagene CIS-FACTORIAL HepG2 Assay for human p53 Transcription Factor (AID 2282994). The settings on record: HepG2 p53 cis-element reporter, Attagene mRNA; actives raise or lower the signal. The gist of the method: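 In HepG2 cells, reporter transcription units under cis-regulatory promoters were transiently introduced. Following 24 h treatment, RNA was processed to labelled, digested cDNA fragments read by capillary electrophoresis; fitting was bidirectional versus DMSO.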

Sequence of Cellular tumor antigen p53 (Homo sapiens) (P04637 whole entry, looked up, the tested form may be a part): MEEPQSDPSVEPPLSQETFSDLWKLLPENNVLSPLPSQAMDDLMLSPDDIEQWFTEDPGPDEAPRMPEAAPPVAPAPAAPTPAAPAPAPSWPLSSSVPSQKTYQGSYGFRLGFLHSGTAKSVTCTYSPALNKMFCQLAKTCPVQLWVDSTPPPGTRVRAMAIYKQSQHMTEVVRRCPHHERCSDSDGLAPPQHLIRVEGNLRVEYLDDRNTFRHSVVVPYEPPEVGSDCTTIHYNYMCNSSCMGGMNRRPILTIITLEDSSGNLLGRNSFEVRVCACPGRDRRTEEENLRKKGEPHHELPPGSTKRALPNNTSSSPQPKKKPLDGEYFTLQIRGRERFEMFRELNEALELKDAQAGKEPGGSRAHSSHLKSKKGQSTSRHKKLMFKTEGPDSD
Sequence of X-box-binding protein 1 (Homo sapiens) (P17861 whole entry, looked up): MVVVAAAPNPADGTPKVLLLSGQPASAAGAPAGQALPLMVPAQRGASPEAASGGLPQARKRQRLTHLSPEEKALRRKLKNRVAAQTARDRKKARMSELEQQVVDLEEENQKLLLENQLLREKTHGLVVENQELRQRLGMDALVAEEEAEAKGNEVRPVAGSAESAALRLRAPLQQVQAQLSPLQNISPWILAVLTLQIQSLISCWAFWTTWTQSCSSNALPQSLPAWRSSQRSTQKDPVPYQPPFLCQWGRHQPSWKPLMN
Sequence of Aryl hydrocarbon receptor (Homo sapiens) (P35869 whole entry, looked up): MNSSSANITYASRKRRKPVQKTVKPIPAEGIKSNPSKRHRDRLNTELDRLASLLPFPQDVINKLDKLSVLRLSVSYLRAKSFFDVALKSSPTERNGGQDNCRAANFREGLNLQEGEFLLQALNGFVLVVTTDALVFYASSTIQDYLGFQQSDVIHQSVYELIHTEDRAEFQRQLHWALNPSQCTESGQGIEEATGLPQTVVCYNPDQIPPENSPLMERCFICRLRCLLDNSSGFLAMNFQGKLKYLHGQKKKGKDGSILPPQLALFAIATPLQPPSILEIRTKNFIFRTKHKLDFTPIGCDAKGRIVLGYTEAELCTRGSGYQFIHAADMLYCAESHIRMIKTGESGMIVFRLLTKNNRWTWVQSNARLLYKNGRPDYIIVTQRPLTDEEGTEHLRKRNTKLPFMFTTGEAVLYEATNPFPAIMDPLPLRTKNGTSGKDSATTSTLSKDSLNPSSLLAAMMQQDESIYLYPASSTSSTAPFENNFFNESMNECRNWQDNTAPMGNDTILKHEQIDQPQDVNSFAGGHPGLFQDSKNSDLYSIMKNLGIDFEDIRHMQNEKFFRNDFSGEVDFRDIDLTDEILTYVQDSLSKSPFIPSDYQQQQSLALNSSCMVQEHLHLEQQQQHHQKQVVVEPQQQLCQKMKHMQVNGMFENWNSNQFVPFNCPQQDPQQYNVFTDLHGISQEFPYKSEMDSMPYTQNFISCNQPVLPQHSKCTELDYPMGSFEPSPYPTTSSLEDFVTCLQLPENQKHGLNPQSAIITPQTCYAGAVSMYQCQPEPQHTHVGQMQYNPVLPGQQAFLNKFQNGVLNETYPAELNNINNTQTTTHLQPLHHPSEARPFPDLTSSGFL
Sequence of Myc proto-oncogene protein (Homo sapiens) (P01106 whole entry, looked up): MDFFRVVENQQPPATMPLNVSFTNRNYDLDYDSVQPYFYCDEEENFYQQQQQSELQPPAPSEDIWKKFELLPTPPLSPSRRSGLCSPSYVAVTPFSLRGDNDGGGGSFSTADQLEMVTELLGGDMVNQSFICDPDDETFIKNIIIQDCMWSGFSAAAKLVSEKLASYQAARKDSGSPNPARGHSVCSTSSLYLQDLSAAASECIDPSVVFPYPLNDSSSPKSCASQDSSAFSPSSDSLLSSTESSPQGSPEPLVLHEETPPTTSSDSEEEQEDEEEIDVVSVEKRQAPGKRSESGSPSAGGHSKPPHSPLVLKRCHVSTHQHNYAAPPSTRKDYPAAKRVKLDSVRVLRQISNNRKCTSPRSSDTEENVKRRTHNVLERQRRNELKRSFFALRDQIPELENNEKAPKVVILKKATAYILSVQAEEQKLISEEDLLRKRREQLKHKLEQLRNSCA
Sequence of Hypoxia-inducible factor 1-alpha (Homo sapiens) (Q16665 whole entry, looked up): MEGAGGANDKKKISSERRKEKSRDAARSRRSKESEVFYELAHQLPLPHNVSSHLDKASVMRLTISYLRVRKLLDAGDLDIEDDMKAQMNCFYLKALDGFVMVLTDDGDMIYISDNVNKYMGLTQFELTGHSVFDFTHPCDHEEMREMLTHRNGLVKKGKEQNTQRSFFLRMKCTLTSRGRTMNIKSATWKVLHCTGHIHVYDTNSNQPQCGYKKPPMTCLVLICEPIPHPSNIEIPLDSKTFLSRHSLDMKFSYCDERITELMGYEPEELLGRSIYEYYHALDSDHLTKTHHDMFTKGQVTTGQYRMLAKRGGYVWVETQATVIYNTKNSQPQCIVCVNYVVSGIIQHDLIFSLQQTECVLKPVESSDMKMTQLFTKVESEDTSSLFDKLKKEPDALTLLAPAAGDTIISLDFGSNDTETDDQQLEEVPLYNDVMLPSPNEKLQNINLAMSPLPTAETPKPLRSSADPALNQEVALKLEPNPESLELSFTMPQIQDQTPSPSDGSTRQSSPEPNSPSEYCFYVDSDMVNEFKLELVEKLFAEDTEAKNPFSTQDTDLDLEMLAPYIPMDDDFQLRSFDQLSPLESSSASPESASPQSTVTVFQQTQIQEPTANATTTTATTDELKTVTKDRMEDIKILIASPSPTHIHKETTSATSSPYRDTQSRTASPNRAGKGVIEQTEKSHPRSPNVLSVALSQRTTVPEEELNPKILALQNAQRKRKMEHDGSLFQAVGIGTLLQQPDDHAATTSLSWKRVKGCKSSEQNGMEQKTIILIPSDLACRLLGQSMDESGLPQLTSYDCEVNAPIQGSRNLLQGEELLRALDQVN
Sequence of Hepatocyte nuclear factor 6 (Homo sapiens) (Q9UBC0 whole entry, looked up): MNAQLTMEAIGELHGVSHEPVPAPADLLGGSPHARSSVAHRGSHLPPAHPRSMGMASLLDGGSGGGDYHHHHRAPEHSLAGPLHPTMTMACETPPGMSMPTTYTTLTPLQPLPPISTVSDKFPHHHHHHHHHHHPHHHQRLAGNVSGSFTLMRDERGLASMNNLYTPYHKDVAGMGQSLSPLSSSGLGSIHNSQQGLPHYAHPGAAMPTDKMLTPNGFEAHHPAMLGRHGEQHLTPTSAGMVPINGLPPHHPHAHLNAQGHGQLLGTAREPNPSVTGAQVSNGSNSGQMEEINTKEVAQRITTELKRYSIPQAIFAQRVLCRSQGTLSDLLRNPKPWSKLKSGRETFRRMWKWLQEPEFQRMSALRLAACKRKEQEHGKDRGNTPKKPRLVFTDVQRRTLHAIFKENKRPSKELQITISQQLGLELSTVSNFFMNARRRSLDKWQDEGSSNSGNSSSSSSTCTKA
Sequence of Nuclear respiratory factor 1 (Homo sapiens) (Q16656 whole entry, looked up): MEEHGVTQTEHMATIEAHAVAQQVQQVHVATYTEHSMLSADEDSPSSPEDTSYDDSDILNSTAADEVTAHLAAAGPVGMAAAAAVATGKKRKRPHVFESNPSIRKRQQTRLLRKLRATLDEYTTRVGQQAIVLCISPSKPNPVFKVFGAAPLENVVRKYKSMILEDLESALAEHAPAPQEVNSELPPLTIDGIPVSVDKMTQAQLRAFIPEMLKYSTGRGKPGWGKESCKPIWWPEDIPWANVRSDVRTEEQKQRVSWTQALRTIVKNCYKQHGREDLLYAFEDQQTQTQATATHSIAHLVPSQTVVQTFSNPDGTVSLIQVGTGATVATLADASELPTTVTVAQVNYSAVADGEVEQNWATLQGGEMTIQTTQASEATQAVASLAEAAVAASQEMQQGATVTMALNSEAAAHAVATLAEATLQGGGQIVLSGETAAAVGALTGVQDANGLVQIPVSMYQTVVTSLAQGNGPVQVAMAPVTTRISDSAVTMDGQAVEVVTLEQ

Turning to `Oc1ccc(Cl)cc1`, the compound was called inactive in [1], in test [2], in test [3], in test [4], in test [5] and in test [6]. Also, the result in test [7], in test [8], in test [9], in test [10], in test [11] and in test [12] was inactive. The outcome in test [13], in test [14], in test [15], in test [16], in [17] and in test [18] was inactive. For the same compound, in test [19], the outcome was inactive.
Consider `CCCCOC(=O)CCC(=O)OCCCC`, for which the compound was classed as inactive in test [1], in test [2], in [3], in test [4], in [8] and in test [9]. Besides, the outcome in [10], in [11], in [12], in [14], in test [16] and in test [17] was inactive. Further, the call in test [18] and in [19] was inactive.
Take `CCOC(=O)C1OC1(C)c1ccccc1` (stereo unspecified): the call in test [1], in test [2], in [3], in [4], in [5] and in test [7] was inactive. In addition, the result in test [9], in [10], in test [11], in test [12], in test [14] and in [15] was inactive. Also, the compound was classed as inactive in test [16], in test [17], in [18] and in test [19].
`C[C@]12CCC(=O)C(O)=C1CC[C@@H]1[C@@H]2CC[C@]2(C)C(=O)CC[C@@H]12`: the compound was called inactive in test [1], in [3], in [4], in test [5], in test [6] and in [9]. The outcome in test [10], in test [11], in test [12], in [13], in [14] and in test [15] was inactive. For the same compound, the result in test [16], in test [18] and in test [19] was inactive. For the same compound, the AC50 is 31.2 µM (active) in test [2] and 13.8 µM (active) in test [17].
